Entries with a potency or affinity are not part of this list. The source made the active and inactive calls.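 Rule for the calls: active = viability loss with half-max dose at or under ten times the top valid dose tested; inconclusive = flat 30 to 70% loss, or poor curve fit; inactive = flat within 30%, weak potency, or gain.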
Assay: viability loss in HRASV12 DRD fibroblasts, dose response, cell-based, DRD BJ fibroblasts, dry powder (AID 493049)
Settings: DRD engineered BJ fibroblasts (HRASV12) viability, Alamar Blue, 48 h; series mostly up to 45 µM

Row | Structure (SMILES) | outcome
1 | O=C(c1[nH]ncc1[N+](=O)[O-])N1CCN(C(c2ccccc2)c2ccccc2)CC1 | inactive
2 | CCC(=O)N(c1ccc(OC)c(Cl)c1)C(C(=O)NCCc1ccccc1)c1cccs1 (stereo unspecified) | inactive
3 | COc1ccc(N(C(=O)[C@@H](C)Cl)C(C(=O)NCCc2ccccc2)c2cccs2)cc1Cl (stereo partly specified) | inactive
4 | COCC(=O)N(c1ccc(OC)c(Cl)c1)C(C(=O)NCCc1ccccc1)c1cccs1 (stereo unspecified) | inactive
5 | COc1ccc(N(C(=O)CSc2ncccn2)C(C(=O)NCCc2ccccc2)c2cccs2)cc1Cl (stereo unspecified) | inactive
6 | COc1ccc(N(C(=O)CO)C(C(=O)NCCc2ccccc2)c2cccs2)cc1Cl (stereo unspecified) | inactive

From PubChem BioAssay AID493049 (Broad Institute, 2011)
